Inconclusive results are not listed. Where a call stands in place of a potency, no number is given. Unmarked numbers belong to inactive results. Activity calls are given as the source filed them. The call rests on the fitted dose curve; in most records, active means well fitted curve in the direction sought with a large enough effect; inconclusive means small, poorly fitted or top-dose-only effect, or another doubt; inactive means no such curve, though single readings can be large; an effect the other way counts as inactive or inconclusive.
Assays:
[1] = Quantitative highthroughput screen to assess conditional lethalithy of NOMO1 cells grown in RPMI1640 with untreated serum (RPMI+s) (AID 1963876); further: nearly all actives have a fitted effect of over 35% in size; further: potency means the concentration at half of the fitted maximal effect
In short: (§1)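 Each medium arm—HPLM with 10% dialyzed FBS, or RPMI1640 with 5 mM glucose and 10% untreated or dialyzed FBS—was screened against an 11-point, 3-fold compound titration for 48 h at 37 °C, with CellTiter-Glo luminescence as endpoint.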

[2] = Quantitative highthroughput screen to assess conditional lethalithy of NOMO1 cells grown in RPMI1640 with dialyzed fetal bovine serum (RPMI+ds) (AID 1963877); further: nearly all actives have a fitted effect of over 30% in size; further: potency means the concentration at half of the fitted maximal effect; on viability: series mostly up to about 46 µM
In short: as §1

[3] = Quantitative highthroughput screen to assess conditional lethalithy of NOMO1 cells grown in Human Plasma-Like Medium with dialyzed fetal bovine serum (HPLM+ds) (AID 1963878); further: nearly all actives have a fitted effect of over 35% in size; further: potency means the concentration at half of the fitted maximal effect
In short: as §1

[4] = Quantitative highthroughput screen to assess conditional lethalithy of P12 Ichikawa cells grown in Human Plasma-Like Medium with dialyzed fetal bovine serum (HPLM+ds) (AID 1963879); conditions: Potency: viability; further: nearly all actives have a fitted effect of over 35% in size; further: potency means the concentration at half of the fitted maximal effect; on viability: series mostly up to about 46 µM
In short: as §1

[5] = Quantitative highthroughput screen to assess conditional lethalithy of P12 Ichikawa cells grown in RPMI1640 with untreated serum (RPMI+s) (AID 1963881); conditions: Potency: viability; further: nearly all actives have a fitted effect of over 35% in size; further: potency means the concentration at half of the fitted maximal effect; on viability: series mostly up to about 46 µM
In short: as §1

[6] = Quantitative highthroughput screen to assess conditional lethalithy of SEM cells grown in RPMI1640 with unreated serum (RPMI+s) (AID 1963883); further: nearly all actives have a fitted effect of over 35% in size; further: potency means the concentration at half of the fitted maximal effect
In short: as §1

[7] = Cellular viability qHTS for adrenocortical cancer (ACC) cell line SW-13 (AID 1963989); conditions: SW-13 ACC cells viability, CellTiter-Glo, 48 h; activity (max response): stronger effect = lower value;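 further: cells grown in serum-free medium with ITS supplement; nearly all actives have a fitted effect of over 65% in size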
In short: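 Compound titrations (up to 46 uM final, in DMSO) were applied to SW-13 cells for 48 h at 37C/5% CO2. Reading used CellTiter-Glo after 20 min at room temperature; fitted curves yielded IC50 and efficacy.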

[8] = Cellular viability qHTS for adrenocortical cancer (ACC) cell line NCI-H295R (AID 1963990); further: nearly all actives have a fitted effect of over 60% in size
In short: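 Readout: CellTiter-Glo luminescence, 20 min RT. Exposure: 48 h, 37C/5% CO2. Cells: NCI-H295R, ITS-DMEM serum-free. Range: up to 46 uM. Analysis: 4PL fit, IC50 plus efficacy.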

[9] = Quantitative highthroughput screen to assess conditional lethalithy of SEM cells grown in Human Plasma-Like Medium with dialyzed fetal bovine serum (HPLM+ds) (AID 1963882); further: nearly all actives have a fitted effect of over 35% in size; further: potency means the concentration at half of the fitted maximal effect; on viability: series mostly up to about 46 µM
In short: as §1

[10] = Quantitative highthroughput screen to assess conditional lethalithy of SEM cells grown in RPMI1640 with dialyzed fetal bovine serum (RPMI+ds) (AID 1963884); further: nearly all actives have a fitted effect of over 35% in size; further: potency means the concentration at half of the fitted maximal effect; on viability: series mostly up to about 46 µM
In short: as §1

[11] = Quantitative highthroughput screen to assess conditional lethalithy of P12 Ichikawa cells grown in RPMI1640 with dialyzed fetal bovine serum (RPMI+ds) (AID 1963880); conditions: Potency: P12-Ichikawa viability; further: nearly all actives have a fitted effect of over 35% in size; further: potency means the concentration at half of the fitted maximal effect
In short: as §1

SMILES	Potency [1]	Potency [2]	Potency [3]	Potency [4]	Potency [5]	Potency [6]	activity (max response) [7] [%]	Potency [8]	Potency [9]	Potency [10]	Potency [11]
C[C@]12CCC3c4ccc(O)cc4CCC3C1CCC2=O (stereo partly drawn)	inactive	inactive	inactive	inactive	inactive	inactive	-21	inactive	–	–	–
C=C1C(=CC=C2CCC[C@]3(C)[C@@H]([C@H](C)CCCC(C)(C)O)CC[C@@H]23)C[C@@H](O)C[C@@H]1O	inactive	inactive	inactive	inactive	–	–	–	–	inactive	–	–
COc1cc(OC)cc(-c2ccc3ncc4ccc(=O)n(-c5ccc(N6CCNCC6)c(C(F)(F)F)c5)c4c3c2)c1	inactive	8.33 µM (active)	14.8 µM (active)	10.5 µM (active)	–	16.6 µM (active)	–	–	14.8 µM (active)	–	–
CC(=O)[C@H]1CC[C@H]2[C@@H]3CCC4=CC(=O)CC[C@]4(C)[C@H]3CC[C@]12C	inactive	inactive	inactive	inactive	–	inactive	–	–	inactive	–	–
CN[C@H](CC(C)C)C(=O)N[C@H]1C(=O)N[C@@H](CC(N)=O)C(=O)N[C@@H]2C(=O)N[C@H]3C(=O)N[C@H](C(=O)N[C@H](C(=O)O)c4cc(O)cc(O)c4-c4cc3ccc4O)[C@H](O)c3ccc(c(Cl)c3)Oc3cc2cc(c3O[C@@H]2O[C@H](CO)[C@@H](O)[C@H](O)[C@@H]2O[C@H]2C[C@](C)(N)[C@H](O)[C@H](C)O2)Oc2ccc(cc2Cl)[C@H]1O	inactive	inactive	inactive	inactive	–	inactive	–	–	inactive	inactive	–
COc1ccc(C=Cc2cc(OC)c(OC)c(OC)c2)cc1O	inactive	inactive	inactive	inactive	–	inactive	–	–	–	inactive	–
N=C1SC(=Cc2ccc(-c3ccc4c(c3)C(=O)NC4=O)o2)C(=O)N1c1ccc(Br)cc1	inactive	inactive	inactive	–	inactive	13.2 µM (active)	–	–	–	–	inactive
C=CC1=C(C(=O)O)N2C(=O)[C@@H](NC(=O)C(=NO)c3csc(N)n3)[C@H]2SC1	inactive	inactive	inactive	–	inactive	inactive	–	–	inactive	inactive	inactive
CCc1cnn2c(NCc3ccc[n+]([O-])c3)cc(N3CCCC[C@@H]3CCO)nc12	0.118 µM (active)	0.0935 µM (active)	0.105 µM (active)	0.118 µM (active)	0.118 µM (active)	–	–	–	0.0743 µM (active)	0.059 µM (active)	–
CC(C=CC(=O)NO)=C[C@@H](C)C(=O)c1ccc(N(C)C)cc1	2.09 µM (active)	1.87 µM (active)	1.66 µM (active)	–	1.18 µM (active)	0.662 µM (active)	–	–	0.59 µM (active)	0.59 µM (active)	1.18 µM (active)
COc1cc(C=CC(=O)O)ccc1O	inactive	inactive	inactive	inactive	–	inactive	–	–	inactive	–	–
Cc1nc(NC(=O)N2CCC[C@@H]2C(N)=O)sc1-c1ccnc(C(C)(C)C(F)(F)F)c1	2.96 µM (active)	2.64 µM (active)	2.64 µM (active)	–	3.32 µM (active)	–	–	–	1.48 µM (active)	2.96 µM (active)	5.9 µM (active)
CC(C)c1nc(CN(C)C(=O)N[C@H](C(=O)N[C@@H](Cc2ccccc2)C[C@H](O)[C@H](Cc2ccccc2)NC(=O)OCc2cncs2)C(C)C)cs1	inactive	inactive	inactive	–	inactive	inactive	–	–	inactive	inactive	inactive
CN(C)CCCC1(c2ccc(F)cc2)OCc2cc(C#N)ccc21 (stereo not drawn)	inactive	inactive	inactive	–	inactive	inactive	–	–	inactive	inactive	inactive
CN[C@@H]1C[C@H]2O[C@@](C)([C@H]1OC)n1c3ccccc3c3c4c(c5c6ccccc6n2c5c31)C(=O)N[C@H]4O	0.833 µM (active)	1.05 µM (active)	0.59 µM (active)	–	0.418 µM (active)	0.332 µM (active)	–	–	0.332 µM (active)	0.526 µM (active)	0.59 µM (active)
COc1cc(Cl)cn2c(-c3cccc(NC4CNC4)n3)cnc12	inactive	inactive	inactive	inactive	inactive	–	–	–	–	inactive	–
O=C(O)[C@H](Cc1c[nH]c2ccccc12)N1C(=O)c2ccccc2C1=O	inactive	inactive	inactive	–	inactive	–	-15.6	–	inactive	–	inactive
Nc1cccc(S(=O)(=O)N2CCCN(S(=O)(=O)c3ccc4c(c3)OCCO4)CC2)c1	inactive	inactive	inactive	inactive	inactive	inactive	-19.9	inactive	inactive	–	–
O=C(O)[C@@H](c1ccc(OCc2ccc3ccccc3n2)cc1)C1CCCC1	inactive	inactive	inactive	–	inactive	inactive	-1.81	inactive	inactive	–	inactive
Cn1cc(-c2ccc3ncc(Cc4ccc5ncccc5c4)n3n2)cn1	inactive	inactive	inactive	inactive	–	9.35 µM (active)	2.95	inactive	8.33 µM (active)	–	–
CN(N=O)C(=O)N[C@H]1C(O)OC(CO)[C@@H](O)[C@H]1O (stereo partly drawn)	inactive	inactive	inactive	–	inactive	–	–	–	–	–	inactive
